Holding throughout (test): NCI-60 one-dose screen, 48 h (100 = growth as untreated, 0 = no growth, -100 = all killed)
One experiment concerns HCT-15 colon. The conditions noted are these: 10 µM unless noted.
The next experiment relates to HT29 colon. The note with it: 10 µM unless noted.
Another experiment concerns SNB-75 CNS. The note with it: 10 µM unless noted.
The next experiment concerns SNB-19 CNS. The conditions noted are these: 10 µM unless noted.
For another experiment, the system named is U251 CNS. The conditions noted are these: 10 µM unless noted.
The subject of the next experiment is PC-3 prostate. The conditions noted are these: 10 µM unless noted.
For a further experiment, the system named is SK-MEL-5 melanoma. The conditions noted are these: 10 µM unless noted.
The test system of another experiment is UACC-62 melanoma. The conditions noted are these: 10 µM unless noted.
The test system of the next experiment is LOX IMVI melanoma. The conditions noted are these: 10 µM.
The next experiment relates to SK-MEL-28 melanoma. The note with it: 10 µM unless noted.
The subject of another experiment is SK-MEL-2 melanoma. The note with it: 10 µM unless noted.
The next experiment relates to EKVX NSCLC. The note with it: 10 µM unless noted.
The test system of a further experiment is SN12C renal. The conditions noted are these: 10 µM unless noted.
For another experiment, the system named is UO-31 renal. The note with it: 10 µM unless noted.
The subject of another experiment is TK-10 renal. The note with it: 10 µM unless noted.
In another experiment the test system is ACHN renal. The note with it: 10 µM unless noted.
The subject of a further experiment is CAKI-1 renal. The conditions noted are these: 10 µM unless noted.
A further experiment relates to A498 renal. The note with it: 10 µM unless noted.
In the next experiment the test system is CCRF-CEM leukemia. The conditions noted are these: 10 µM unless noted.
A further experiment relates to MOLT-4 leukemia. The conditions noted are these: 10 µM unless noted.

Compounds without any hit were thinned out: in the full panel of roughly 83,000, 20% have a hit.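 How to read the values: 0–100, growth inhibition (40 = 60% inhibited); 0, no net growth; -100 to 0, cell death (-40 = 40% of starting cells died; -100 = all dead).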 Values without a mark were called inactive. The source made the active and inactive calls. Rule for the calls: active = growth percent below 10; inactive = the rest.

As to `C#CCOc1cc(N(CC)CC)ccc1C(C(=O)NC(C)(C)C)N(C(=O)C1CCc2cc(F)ccc2O1)c1ccc(Br)cc1` (centres undefined), the growth was 65.4% in the experiment on HCT-15 colon; 77.3% with HT29 colon; 98.9% with SNB-75 CNS; 91.5% in the experiment on SNB-19 CNS; 87.2% with U251 CNS; 38.8% with PC-3 prostate. Moreover, the growth in the experiment on SK-MEL-5 melanoma is 81%; in the experiment with UACC-62 melanoma, 61%; in the experiment on LOX IMVI melanoma, 35.9%; in the experiment on SK-MEL-28 melanoma, 80.2%; in the experiment with SK-MEL-2 melanoma it was 110%; in the experiment on EKVX NSCLC it was 55.3%. Moreover, the growth in the experiment with SN12C renal was 76.9%; with UO-31 renal, 51%; in the experiment on TK-10 renal it was 116%; with ACHN renal, 83.2%; in the experiment on CAKI-1 renal it was 58.7%; in the experiment with A498 renal it was 135%. Also, the results for the growth with CCRF-CEM leukemia and in the experiment with MOLT-4 leukemia were 63.6% and 21.8%, respectively.

Consider `CCOC(=O)C1=C(N)N(c2ccccc2)C2=C(C(=O)CC(C)(C)C2)C1c1ccc(N2CCOCC2)cc1` (centres undefined), for which the growth was 97.8% with HCT-15 colon; 112% in the experiment with HT29 colon; 91.4% with SNB-75 CNS; 92.9% with SNB-19 CNS; 98.7% in the experiment on U251 CNS; 94.6% in the experiment with PC-3 prostate. Further, the growth in the experiment with SK-MEL-5 melanoma was 98.7%; in the experiment with UACC-62 melanoma, 83%; with LOX IMVI melanoma it was 93.2%; in the experiment on SK-MEL-28 melanoma, 107%; in the experiment on SK-MEL-2 melanoma, 97.4%; in the experiment on EKVX NSCLC it was 95.4%. The growth with SN12C renal is 95.7%; in the experiment on UO-31 renal, 90.3%; with TK-10 renal, 108%; in the experiment on ACHN renal it was 96.7%; in the experiment with CAKI-1 renal, 82.1%; with A498 renal, 110%. For the same compound, the growth in the experiment with CCRF-CEM leukemia is 105%; with MOLT-4 leukemia, 99.2%.

For `CCOC(=O)/C=C/c1cccc2c1C(=O)NC(C)(c1cc3cc(Br)ccc3oc1=O)N2` (centres undefined), the growth was 26.4% in the experiment on HCT-15 colon; 43.5% in the experiment with HT29 colon; 38.3% with SNB-75 CNS; 48.7% in the experiment with SNB-19 CNS; 47.1% with U251 CNS; 25.4% with PC-3 prostate. Also, the growth in the experiment with SK-MEL-5 melanoma is 48.2%; in the experiment on UACC-62 melanoma, 31.4%; with LOX IMVI melanoma, 44.3%; in the experiment with SK-MEL-28 melanoma, 58.1%; in the experiment on SK-MEL-2 melanoma, 5.72% (active); with EKVX NSCLC it was 43.8%. For the same compound, the growth was 53.3% in the experiment with SN12C renal; 19.8% with UO-31 renal; 58.4% in the experiment with TK-10 renal; 28.1% with ACHN renal; 20.2% with CAKI-1 renal; 59.8% in the experiment with A498 renal. Moreover, the growth in the experiment on CCRF-CEM leukemia is 36.8%; in the experiment with MOLT-4 leukemia, 30.4%.

Consider `COC1=C[C@]23CCC(=O)N2CCc2cc4c(cc2[C@@H]3[C@@H]1OC(=O)[C@H](C)O)OCO4`, for which the growth was -1.4% (active) in the experiment with HCT-15 colon; 1.93% (active) in the experiment on HT29 colon; -10.6% (active) in the experiment with SNB-75 CNS; -1.61% (active) in the experiment with SNB-19 CNS; -3.63% (active) with U251 CNS; 14.8% in the experiment on PC-3 prostate. For the same compound, the growth is -2.42% (active) in the experiment on SK-MEL-5 melanoma; 31.5% in the experiment with UACC-62 melanoma; -57.2% (active) in the experiment on LOX IMVI melanoma; 15.1% in the experiment with SK-MEL-28 melanoma; 58.5% in the experiment with SK-MEL-2 melanoma; 43% in the experiment on EKVX NSCLC. In addition, the growth with SN12C renal is 57.8%; with UO-31 renal it was 26.4%; in the experiment with TK-10 renal it was 47.7%; in the experiment on ACHN renal, 5.84% (active); in the experiment with CAKI-1 renal, 15%; in the experiment on A498 renal, -9.89% (active). Moreover, the growth in the experiment with CCRF-CEM leukemia was 1.16% (active); with MOLT-4 leukemia it was 2.59% (active).

On to `N=C1N=C(SCc2nc3ccccc3[nH]2)NC(=O)/C1=C/c1ccc(Cl)cc1`, for which the growth in the experiment on HCT-15 colon was 103%; in the experiment on HT29 colon it was 108%; in the experiment with SNB-75 CNS it was 106%; in the experiment with SNB-19 CNS, 105%; in the experiment on U251 CNS it was 105%; in the experiment with PC-3 prostate, 107%. Besides, the growth with SK-MEL-5 melanoma is 98.3%; in the experiment on UACC-62 melanoma it was 90.3%; with LOX IMVI melanoma, 91.3%; with SK-MEL-28 melanoma, 110%; with SK-MEL-2 melanoma, 105%; in the experiment with EKVX NSCLC it was 106%. The growth in the experiment with SN12C renal is 98.6%; in the experiment on UO-31 renal, 70.5%; in the experiment on TK-10 renal, 143%; with ACHN renal it was 99.6%; with CAKI-1 renal, 85.9%; with A498 renal, 122%. For the same compound, the growth in the experiment with CCRF-CEM leukemia is 100%; with MOLT-4 leukemia it was 99.5%.

Take `Nc1nc(-c2ccccc2)c(N=Nc2ccc(Cl)cc2[N+](=O)[O-])s1`: the growth in the experiment with HCT-15 colon was 94.4%; with HT29 colon, 100%; with SNB-75 CNS, 80.1%; in the experiment on SNB-19 CNS, 89.2%; in the experiment with U251 CNS, 92.4%; in the experiment with PC-3 prostate, 87.1%. For the same compound, the growth was 98.8% in the experiment on SK-MEL-5 melanoma; 77.3% in the experiment with UACC-62 melanoma; 88.2% in the experiment on LOX IMVI melanoma; 107% in the experiment with SK-MEL-28 melanoma; 90.4% with SK-MEL-2 melanoma; 76.8% in the experiment with EKVX NSCLC. The growth in the experiment with SN12C renal was 96%; in the experiment on UO-31 renal, 65.2%; with TK-10 renal, 169%; in the experiment on ACHN renal it was 101%; in the experiment on CAKI-1 renal, 82.5%; with A498 renal, 92%. The growth was 101% with CCRF-CEM leukemia and 100% in the experiment on MOLT-4 leukemia.

As to `Cc1nc(Nc2ccccn2)sc1C(=O)CC(SCC(=O)Nc1ccc(Cl)cc1)c1ccccc1F` (centres undefined), the growth with HCT-15 colon is 2.33% (active); in the experiment on HT29 colon, -28.4% (active); in the experiment with SNB-75 CNS it was 16.5%; in the experiment with SNB-19 CNS, 11%; with U251 CNS, -21.1% (active); in the experiment on PC-3 prostate, 43.2%. For the same compound, the growth with SK-MEL-5 melanoma is 4.3% (active); in the experiment on UACC-62 melanoma, -10.6% (active); with LOX IMVI melanoma, -22.5% (active); in the experiment on SK-MEL-28 melanoma, 24.1%; with SK-MEL-2 melanoma, -27.1% (active); in the experiment with EKVX NSCLC, 36.5%. The growth in the experiment with SN12C renal is -15.1% (active); in the experiment on UO-31 renal, 30.3%; with TK-10 renal it was 6.79% (active); in the experiment on ACHN renal, 24.6%; in the experiment on CAKI-1 renal, 15.3%; in the experiment on A498 renal, 45.3%. For the same compound, the growth with CCRF-CEM leukemia was 12.4%; in the experiment on MOLT-4 leukemia, 23.7%.

For `COc1ccc(C2CC(c3ccc(S(=O)(=O)NCCNc4nc(Nc5ccc(F)cc5)nc(N(C)C)n4)cc3)=Nc3c(N)nc(N)nc3N2)cc1` (centres undefined), the growth was 82.7% with HCT-15 colon; 63.4% with HT29 colon; 92.7% in the experiment with SNB-75 CNS; 76.3% in the experiment with SNB-19 CNS; 64.5% in the experiment with U251 CNS; 53.7% in the experiment on PC-3 prostate. Besides, the growth with SK-MEL-5 melanoma was 71.7%; in the experiment with UACC-62 melanoma, 81.6%; in the experiment with LOX IMVI melanoma, 65.1%; in the experiment on SK-MEL-28 melanoma it was 85.5%; in the experiment on SK-MEL-2 melanoma, 107%; in the experiment on EKVX NSCLC, 87.9%. Also, the growth in the experiment with SN12C renal is 81.1%; with UO-31 renal it was 86.2%; in the experiment on TK-10 renal, 107%; in the experiment on ACHN renal, 92.7%; with CAKI-1 renal, 88.1%; with A498 renal, 93.6%. In the experiment with MOLT-4 leukemia, the growth is 20.6%.

These data come from PubChem BioAssay (NCI).
